The supplement of paper PMC10849652
The full data set covers some 7,900 targets. This sample favours those with a hit. About 0.6% of all pairs of compound and target were hits.

Key:
Assay in all cases: log2 fold change, soluble protein after heating vs DMSO (PISA); higher = thermal stabilisation; K562 cells, 10 uM, 30 min; active = over 0.2 and 3.5 SD of the protein, either way, in both replicates (recomputed)
[1] = compound: NC(=O)Nc1cc(-c2cccc(F)c2)sc1C(=O)N[C@H]1CCCNC1
Outline: (§1)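 Soluble protein was quantified by TMTpro 16plex LC-MS/MS after channel sums were equalised. It was obtained as the supernatant after 21,000xg for 90 min from pooled aliquots of K562 cells (2×10^6 cells/mL, 10 μM compound, 30 min) heated for 3 min across 48°C-58°C and extracted in PBS with 0.5% NP-40 at 4°C. Thermal stability values are relative to control samples and come from duplicates. They are given as log2 fold changes.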

[2] = compound: NC(=O)c1cnc(N[C@@H]2CCCC[C@@H]2N)nc1Nc1cccc(-n2nccn2)c1
Outline: as §1

[3] = compound: NC1(c2ccc(-c3nc4ccn5c(=O)[nH]nc5c4cc3-c3ccccc3)cc2)CCC1
Outline: as §1

[4] = compound: NCC(=O)Nc1ccc(-n2nc(C(F)(F)F)cc2-c2ccc3c(ccc4ccccc43)c2)cc1
Outline: as §1

[5] = compound: Nc1ccccc1NC(=O)c1ccc(CNC(=O)OCc2cccnc2)cc1 [entinostat]
Outline: as §1

[6] = compound: O=C(CCCCCCC(=O)Nc1ccccc1)NO [vorinostat]
Outline: as §1

[7] = compound: O=C(CCCCCCNC(=O)c1cnc(N(c2ccccc2)c2ccccc2Cl)nc1)NO [citarinostat]
Outline: as §1

[8] = compound: O=C(O)c1ccc2c(c1)nc(Nc1cccc(Cl)c1)c1ccncc12 [silmitasertib]
Outline: as §1

[9] = compound: O=C1NC(=O)C(c2cnc3ccccn23)=C1c1cn2c3c(cc(F)cc13)CN(C(=O)N1CCCCC1)CC2
Outline: as §1

[10] = compound: c1cc(OCCN2CCCCC2)cc(-c2n[nH]c3ccc(-c4nnc[nH]4)cc23)c1
Outline: as §1

[11] = compound: c1cn2cc(-c3ccc4cn[nH]c4c3)nc(Nc3ccc(N4CCOCC4)cc3)c2n1 [entospletinib]
Outline: as §1

Measured: log2 fold change

BUB1B isoform 3 (UniProt O60566)
inactive: [1] 0 | [2] -0.135 | [3] -0.113 | [4] -0.039 | [5] 0.068 | [6] 0.124 | [7] 0.02 | [8] 0.111 | [9] 0.026 | [10] 0 | [11] -0.016

ARPP19 (UniProt P56211)
Chain of UniProt P56211 (P56211 whole entry, looked up): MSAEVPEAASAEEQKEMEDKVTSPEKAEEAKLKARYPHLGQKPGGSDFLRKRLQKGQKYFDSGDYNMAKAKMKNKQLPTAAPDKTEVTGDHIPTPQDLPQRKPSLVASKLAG
inactive: [1] -0.049 | [2] -0.075 | [3] -0.019 | [4] 0.046 | [5] 0.027 | [6] -0.038 | [7] 0.1 | [8] 0 | [9] 0.026 | [10] -0.051 | [11] -0.06

BAP1 (UniProt Q92560)
inactive: [1] -0.073 | [2] 0.085 | [3] 0.073 | [4] 0.012 | [5] -0.054 | [6] 0.13 | [7] 0.058 | [8] 0.04 | [9] 0.076 | [10] -0.142 | [11] -0.062

AIFM2 (UniProt Q9BRQ8)
inactive: [1] 0.016 | [2] -0.019 | [3] 0.034 | [4] -0.02 | [5] -0.01 | [6] -0.053 | [7] 0.046 | [8] 0.03 | [9] 0.047 | [10] -0.034 | [11] 0.01

BYSL (UniProt Q13895)
inactive: [1] -0.012 | [2] 0.053 | [3] -0.052 | [4] 0.062 | [5] 0.046 | [6] 0.058 | [7] -0.007 | [8] 0.085 | [9] 0.068 | [10] 0.001 | [11] -0.065

AKR1C2 (UniProt P52895)
inactive: [1] 0.133 | [2] -0.092 | [3] 0.206 | [4] -0.006 | [5] -0.129 | [6] 0.012 | [7] 0.018 | [8] 0.257 | [9] 0.079 | [10] -0.076 | [11] 0.071

ADD3 (UniProt Q9UEY8)
inactive: [1] 0.03 | [2] -0.014 | [3] 0.047 | [4] -0.001 | [5] -0.051 | [6] -0.01 | [7] -0.015 | [8] 0.001 | [9] -0.037 | [10] -0.024 | [11] 0.046

ATP6V1H (UniProt Q9UI12)
Chain of UniProt Q9UI12 (Q9UI12 whole entry, looked up): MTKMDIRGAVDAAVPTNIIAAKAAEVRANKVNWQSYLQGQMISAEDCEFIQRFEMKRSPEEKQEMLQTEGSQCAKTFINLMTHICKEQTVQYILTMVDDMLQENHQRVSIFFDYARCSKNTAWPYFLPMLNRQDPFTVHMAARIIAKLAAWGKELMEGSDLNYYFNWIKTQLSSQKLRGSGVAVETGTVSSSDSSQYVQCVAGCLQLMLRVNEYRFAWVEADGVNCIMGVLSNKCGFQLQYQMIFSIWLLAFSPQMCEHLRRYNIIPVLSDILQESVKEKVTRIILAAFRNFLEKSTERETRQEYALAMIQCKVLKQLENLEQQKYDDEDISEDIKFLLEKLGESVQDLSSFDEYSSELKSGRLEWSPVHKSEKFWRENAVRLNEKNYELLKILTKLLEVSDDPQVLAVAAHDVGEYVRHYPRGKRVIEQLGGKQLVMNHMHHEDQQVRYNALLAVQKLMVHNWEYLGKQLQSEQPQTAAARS
inactive: [1] 0 | [2] -0.141 | [3] -0.201 | [4] -0.094 | [5] 0.046 | [6] 0.032 | [7] 0.031 | [8] 0.005 | [9] 0.025 | [10] -0.062 | [11] 0.004

ATP13A2 (UniProt Q9NQ11)
Chain of UniProt Q9NQ11 (Q9NQ11 whole entry, looked up): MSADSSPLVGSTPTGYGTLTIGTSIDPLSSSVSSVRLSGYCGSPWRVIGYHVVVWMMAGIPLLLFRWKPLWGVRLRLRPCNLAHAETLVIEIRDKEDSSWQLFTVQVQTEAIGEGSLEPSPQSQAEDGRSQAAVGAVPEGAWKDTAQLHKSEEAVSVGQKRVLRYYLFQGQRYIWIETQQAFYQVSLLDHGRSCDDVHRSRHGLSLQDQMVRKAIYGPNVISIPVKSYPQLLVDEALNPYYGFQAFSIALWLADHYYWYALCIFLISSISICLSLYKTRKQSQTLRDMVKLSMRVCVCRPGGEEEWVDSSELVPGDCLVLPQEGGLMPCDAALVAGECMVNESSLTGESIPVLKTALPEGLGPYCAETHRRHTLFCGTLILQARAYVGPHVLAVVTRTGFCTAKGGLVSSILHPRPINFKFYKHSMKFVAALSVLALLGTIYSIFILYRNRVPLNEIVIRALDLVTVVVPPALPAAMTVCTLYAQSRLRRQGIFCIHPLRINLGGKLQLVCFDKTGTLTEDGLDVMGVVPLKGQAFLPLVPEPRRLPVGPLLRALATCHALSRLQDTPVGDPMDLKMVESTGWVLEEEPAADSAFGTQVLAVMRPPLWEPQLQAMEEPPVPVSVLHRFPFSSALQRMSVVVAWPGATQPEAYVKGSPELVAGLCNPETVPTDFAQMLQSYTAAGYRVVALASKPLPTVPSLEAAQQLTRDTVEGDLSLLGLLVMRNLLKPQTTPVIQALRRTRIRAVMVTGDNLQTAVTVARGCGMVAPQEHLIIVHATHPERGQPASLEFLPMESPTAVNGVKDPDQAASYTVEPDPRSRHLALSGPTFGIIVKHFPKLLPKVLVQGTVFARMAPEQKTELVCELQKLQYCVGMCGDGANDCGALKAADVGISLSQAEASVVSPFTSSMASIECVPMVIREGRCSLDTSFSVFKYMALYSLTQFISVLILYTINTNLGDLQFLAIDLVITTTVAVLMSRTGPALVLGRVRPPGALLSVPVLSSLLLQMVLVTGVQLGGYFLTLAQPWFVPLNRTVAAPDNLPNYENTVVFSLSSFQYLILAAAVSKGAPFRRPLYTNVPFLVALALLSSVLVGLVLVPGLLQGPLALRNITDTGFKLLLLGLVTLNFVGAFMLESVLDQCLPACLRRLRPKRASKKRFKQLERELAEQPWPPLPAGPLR
inactive: [1] 0.032 | [2] 0.01 | [4] 0.064 | [5] -0.005 | [6] 0.005 | [7] -0.054 | [8] 0.026 | [9] -0.052 | [10] -0.025 | [11] -0.115
active: [3] -0.336

ASB6 (UniProt Q9NWX5)
Chain of UniProt Q9NWX5 (Q9NWX5 whole entry, looked up): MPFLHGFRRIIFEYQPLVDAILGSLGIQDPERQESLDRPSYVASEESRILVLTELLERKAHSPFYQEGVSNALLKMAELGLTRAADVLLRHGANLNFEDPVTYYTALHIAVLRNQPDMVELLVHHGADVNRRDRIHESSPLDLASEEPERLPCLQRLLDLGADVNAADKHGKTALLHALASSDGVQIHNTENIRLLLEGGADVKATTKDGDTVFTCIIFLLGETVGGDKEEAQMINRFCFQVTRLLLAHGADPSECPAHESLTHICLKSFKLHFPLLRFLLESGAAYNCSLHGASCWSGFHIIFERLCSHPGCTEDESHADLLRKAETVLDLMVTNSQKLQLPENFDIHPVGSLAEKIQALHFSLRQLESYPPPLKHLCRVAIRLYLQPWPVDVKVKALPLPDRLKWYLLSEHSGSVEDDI
inactive: [1] 0.076 | [2] 0.161 | [3] -0.216 | [4] -0.032 | [5] -0.12 | [6] -0.075 | [7] 0.106 | [8] -0.006 | [9] 0.059 | [10] 0.07 | [11] -0.065

AKAP8 (UniProt O43823)
Chain of UniProt O43823 (O43823 whole entry, looked up): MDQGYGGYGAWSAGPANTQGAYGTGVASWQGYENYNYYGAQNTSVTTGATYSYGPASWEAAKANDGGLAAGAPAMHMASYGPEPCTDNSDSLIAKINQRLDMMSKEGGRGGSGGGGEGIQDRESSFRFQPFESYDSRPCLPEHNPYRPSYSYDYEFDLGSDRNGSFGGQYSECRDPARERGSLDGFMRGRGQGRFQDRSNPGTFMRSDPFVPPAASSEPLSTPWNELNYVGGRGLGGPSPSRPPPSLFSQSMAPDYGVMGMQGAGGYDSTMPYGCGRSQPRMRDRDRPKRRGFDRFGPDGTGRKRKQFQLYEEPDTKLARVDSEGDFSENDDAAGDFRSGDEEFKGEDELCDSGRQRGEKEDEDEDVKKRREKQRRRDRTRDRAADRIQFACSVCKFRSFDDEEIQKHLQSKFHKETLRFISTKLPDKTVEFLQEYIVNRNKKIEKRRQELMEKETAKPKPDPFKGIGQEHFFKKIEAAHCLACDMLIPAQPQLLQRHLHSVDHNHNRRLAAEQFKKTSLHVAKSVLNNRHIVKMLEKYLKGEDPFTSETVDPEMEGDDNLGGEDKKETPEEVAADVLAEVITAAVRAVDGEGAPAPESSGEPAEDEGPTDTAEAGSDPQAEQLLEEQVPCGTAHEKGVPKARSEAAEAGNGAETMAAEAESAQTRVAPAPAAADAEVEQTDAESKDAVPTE
inactive: [1] -0.043 | [2] -0.037 | [3] 0.023 | [4] -0.012 | [5] -0.024 | [6] 0.01 | [7] 0.002 | [8] -0.13 | [9] -0.1 | [10] -0.043 | [11] -0.018

AGPAT3 isoform 3 (UniProt Q9NRZ7)
inactive: [1] 0.008 | [2] -0.044 | [3] -0.141 | [4] -0.041 | [5] 0.004 | [6] 0.004 | [7] 0.029 | [8] 0.008 | [9] -0.079 | [10] -0.044 | [11] -0.017

ARFRP1 (UniProt Q13795)
inactive: [1] 0.167 | [2] 0.108 | [3] -0.173 | [4] 0.067 | [5] 0.117 | [6] 0.054 | [7] 0.025 | [8] 0.013 | [9] -0.085 | [10] 0.074 | [11] 0.024

ABHD16A (UniProt O95870)
Chain of UniProt O95870 (O95870 whole entry, looked up): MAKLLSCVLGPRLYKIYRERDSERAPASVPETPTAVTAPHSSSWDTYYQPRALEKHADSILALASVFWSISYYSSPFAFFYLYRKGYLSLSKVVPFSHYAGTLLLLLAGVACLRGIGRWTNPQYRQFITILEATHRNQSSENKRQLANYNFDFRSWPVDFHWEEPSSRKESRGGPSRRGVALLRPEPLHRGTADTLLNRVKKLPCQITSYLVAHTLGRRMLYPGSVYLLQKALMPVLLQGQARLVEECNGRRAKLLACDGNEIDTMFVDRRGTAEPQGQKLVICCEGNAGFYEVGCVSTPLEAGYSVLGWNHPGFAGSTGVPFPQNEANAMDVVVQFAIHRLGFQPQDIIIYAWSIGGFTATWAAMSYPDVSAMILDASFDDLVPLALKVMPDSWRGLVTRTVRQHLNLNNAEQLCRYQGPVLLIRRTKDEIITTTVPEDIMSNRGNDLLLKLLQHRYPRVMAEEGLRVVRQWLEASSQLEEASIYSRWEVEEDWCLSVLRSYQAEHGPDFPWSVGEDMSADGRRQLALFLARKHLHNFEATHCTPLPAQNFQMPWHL
inactive: [1] -0.026 | [2] 0.026 | [3] 0.113 | [4] 0.049 | [5] -0.02 | [6] 0.055 | [7] 0.026 | [8] -0.022 | [9] 0.005 | [10] 0.008 | [11] 0.002

ATG9A (UniProt Q7Z3C6)
inactive: [1] 0.019 | [2] 0 | [3] -0.262 | [4] 0.038 | [5] 0.008 | [6] 0.061 | [7] 0.059 | [8] -0.023 | [9] 0.019 | [10] -0.013 | [11] -0.025

BTBD6 (UniProt Q96KE9)
Chain of UniProt Q96KE9 (Q96KE9 whole entry, looked up): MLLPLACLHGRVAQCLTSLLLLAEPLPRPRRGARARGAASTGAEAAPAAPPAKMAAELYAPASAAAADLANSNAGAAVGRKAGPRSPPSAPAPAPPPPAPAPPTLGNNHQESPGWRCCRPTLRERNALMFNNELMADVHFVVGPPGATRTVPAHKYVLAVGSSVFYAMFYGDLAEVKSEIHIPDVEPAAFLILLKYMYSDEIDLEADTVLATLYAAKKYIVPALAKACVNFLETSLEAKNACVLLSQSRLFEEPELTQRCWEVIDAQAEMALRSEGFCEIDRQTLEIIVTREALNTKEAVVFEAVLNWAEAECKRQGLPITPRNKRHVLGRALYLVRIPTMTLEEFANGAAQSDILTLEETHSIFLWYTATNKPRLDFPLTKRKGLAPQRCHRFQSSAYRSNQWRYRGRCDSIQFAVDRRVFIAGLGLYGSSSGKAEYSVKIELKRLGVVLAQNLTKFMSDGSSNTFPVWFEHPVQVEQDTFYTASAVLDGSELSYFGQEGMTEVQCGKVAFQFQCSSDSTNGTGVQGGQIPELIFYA
inactive: [1] 0.054 | [2] 0.102 | [3] 0.469 | [4] 0.199 | [5] -0.039 | [6] 0.081 | [7] 0.273 | [8] -0.352 | [9] -0.011 | [10] 0.118 | [11] 0.056

AKAP8L (UniProt Q9ULX6)
inactive: [1] -0.006 | [2] 0.153 | [3] -0.063 | [4] -0.098 | [5] 0.01 | [6] 0.088 | [7] 0.124 | [8] -0.012 | [9] -0.236 | [10] -0.067 | [11] 0.171

AMFR (UniProt Q9UKV5)
inactive: [1] -0.024 | [2] -0.128 | [3] -0.115 | [4] -0.075 | [5] 0.051 | [6] 0.055 | [7] 0.012 | [8] 0.07 | [9] -0.032 | [10] 0.021 | [11] -0.059

ARFGAP1 (UniProt Q8N6T3)
inactive: [1] -0.036 | [2] -0.033 | [3] -0.073 | [4] -0.052 | [5] 0.041 | [6] 0.006 | [7] 0.056 | [8] 0.063 | [9] -0.092 | [10] 0.035 | [11] -0.032

AMD1 (UniProt P17707)
Chain of UniProt P17707 (P17707 whole entry, looked up): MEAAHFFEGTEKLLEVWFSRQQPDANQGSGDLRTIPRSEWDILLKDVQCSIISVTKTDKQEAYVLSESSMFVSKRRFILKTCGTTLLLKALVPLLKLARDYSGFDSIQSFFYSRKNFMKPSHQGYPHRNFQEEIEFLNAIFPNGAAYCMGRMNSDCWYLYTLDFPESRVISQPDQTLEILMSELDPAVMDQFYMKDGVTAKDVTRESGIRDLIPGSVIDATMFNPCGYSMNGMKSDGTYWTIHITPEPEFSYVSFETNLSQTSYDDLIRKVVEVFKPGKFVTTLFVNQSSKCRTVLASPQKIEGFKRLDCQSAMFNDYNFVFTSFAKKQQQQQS
inactive: [1] 0.043 | [2] -0.091 | [3] -0.074 | [4] -0.149 | [5] -0.038 | [6] -0.093 | [7] 0.007 | [8] 0.004 | [9] -0.007 | [10] -0.08 | [11] 0.045

ARGLU1 (UniProt Q9NWB6)
inactive: [1] -0.089 | [2] 0.01 | [3] 0.168 | [4] -0.08 | [5] -0.071 | [6] -0.061 | [7] 0.026 | [8] -0.245 | [9] 0.319 | [10] -0.208 | [11] -0.013

AGPS (UniProt O00116)
inactive: [1] -0.013 | [2] 0.007 | [3] -0.112 | [4] 0 | [5] 0.023 | [6] 0.045 | [7] 0.058 | [8] 0.011 | [9] -0.107 | [10] -0.011 | [11] 0.008

BLOC1S3 (UniProt Q6QNY0)
inactive: [1] 0.057 | [2] 0 | [3] -0.014 | [4] -0.023 | [5] -0.06 | [6] 0.039 | [7] -0.018 | [8] 0.006 | [9] -0.013 | [10] -0.014 | [11] -0.079

ARL6IP6 (UniProt Q8N6S5)
Chain of UniProt Q8N6S5 (Q8N6S5 whole entry, looked up): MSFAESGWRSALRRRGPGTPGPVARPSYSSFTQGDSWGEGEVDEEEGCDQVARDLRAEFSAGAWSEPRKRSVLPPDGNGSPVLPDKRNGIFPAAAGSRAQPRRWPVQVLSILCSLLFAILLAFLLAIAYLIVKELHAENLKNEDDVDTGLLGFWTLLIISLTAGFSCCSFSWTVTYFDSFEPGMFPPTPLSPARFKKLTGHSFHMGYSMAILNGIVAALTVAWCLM
inactive: [1] -0.085 | [2] -0.125 | [3] -0.073 | [4] -0.015 | [5] -0.021 | [6] -0.007 | [7] -0.058 | [8] -0.014 | [9] 0.011 | [10] -0.059 | [11] -0.091

ALDH2 (UniProt P05091)
inactive: [1] 0.012 | [2] -0.039 | [3] -0.046 | [4] -0.016 | [5] -0.007 | [7] 0.043 | [8] -0.038 | [9] -0.001 | [10] -0.023 | [11] -0.025
active: [6] 0.216

ANKRD29 (UniProt Q8N6D5)
Chain of UniProt Q8N6D5 (Q8N6D5 whole entry, looked up): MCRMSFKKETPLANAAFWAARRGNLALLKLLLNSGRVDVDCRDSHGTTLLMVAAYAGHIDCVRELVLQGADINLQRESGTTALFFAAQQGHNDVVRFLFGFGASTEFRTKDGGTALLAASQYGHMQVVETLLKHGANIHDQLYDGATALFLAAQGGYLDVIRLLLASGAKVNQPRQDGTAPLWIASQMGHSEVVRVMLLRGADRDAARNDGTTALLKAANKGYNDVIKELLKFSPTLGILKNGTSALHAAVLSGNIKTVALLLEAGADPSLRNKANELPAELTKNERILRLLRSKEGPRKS
inactive: [1] -0.044 | [2] -0.181 | [3] -0.337 | [4] -0.119 | [5] -0.03 | [6] 0.061 | [7] -0.002 | [8] 0.039 | [9] -0.2 | [10] -0.051 | [11] -0.152

ATP6V0A1 isoform 3 (UniProt Q93050)
inactive: [1] -0.051 | [2] -0.207 | [3] -0.184 | [4] 0.008 | [5] 0.083 | [6] 0.062 | [7] 0.109 | [8] 0.102 | [9] 0.019 | [10] -0.112 | [11] 0.079
